Data on 27 compounds can be found in PubChem BioAssay (NCI).

About 83,000 compounds went through this panel and 20% of them were active in at least one assay; those are over-represented in the sample as a whole.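 For each line, cells grew in 96-well plates with the test compound present at a single concentration for 48 hours.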 Values without a mark were called inactive. Active and inactive are the calls of the source. How the source made its calls: active means growth percent below 10; inactive means the rest.

Experiment in all cases: NCI-60 one-dose screen, 48 h (100 = growth as untreated, 0 = no growth, -100 = all killed)
Common to all, as to details: 10 µM unless noted

Assay [1] has as its system HCT-15 colon.
Assay [2] concerns HT29 colon.
The subject of assay [3] is SNB-75 CNS.
The test system of assay [4] is SNB-19 CNS.
The subject of assay [5] is U251 CNS.
Assay [6] concerns PC-3 prostate.
The test system of assay [7] is SK-MEL-5 melanoma.
In assay [8] the test system is UACC-62 melanoma.
Assay [9] relates to LOX IMVI melanoma.
In assay [10] the test system is SK-MEL-28 melanoma.

As to `CCC1N=C(N)N=C(N)N1c1ccc(Cl)cc1` (stereo not given), the growth in [1] was 105%; in assay [2], 72.1%; in assay [3] it was 91.7%; in assay [4] it was 106%; in assay [5], 58.8%; in assay [6] it was 62.6%. In addition, the growth in assay [7] was 49.5%; in [8], 100%; in assay [9], 68.6%; in assay [10], 101%.
With `c1ccc(CCn2cccc2)nc1`, the growth in assay [1] was 119%; in assay [2], 114%; in [3] it was 95.1%; in assay [4], 105%; in assay [5] it was 103%; in assay [6], 98.9%. In addition, the growth in assay [7] is 109%; in assay [8], 97.9%; in [9], 98.6%; in assay [10], 118%.
With `c1cn2cc(-c3ccc4ncn(C5CCCCC5)c4c3)nc(-c3ccc4c(c3)ncn4C3CCCCC3)c2n1`, the growth in assay [1] is -11.5% (active); in assay [2], -26.2% (active); in assay [3] it was -89.6% (active); in assay [4], 6.63% (active); in assay [5], -83.3% (active); in [6], -64.1% (active). Further, the growth in [7] is -89.4% (active); in assay [8] it was -47.7% (active); in [9], -87.4% (active); in assay [10], -19.8% (active).
`N=c1nc(N2CCCCC2)cc(N)n1O`: the growth in [1] was 97%; in [2], 107%; in [3] it was 93.5%; in assay [4] it was 99.8%; in [5], 101%; in assay [6], 103%. Also, the growth is 94.8% in assay [7], 104% in assay [8], 110% in assay [9] and 111% in assay [10].
Turning to `O=c1oc2ccccc2cc1-c1cc(-c2ccc(-c3cc(-c4cc5ccccc5oc4=O)nc(-c4cc5ccccc5oc4=O)c3)cc2)cc(-c2cc3ccccc3oc2=O)n1`, the growth in [1] was 103%; in [2] it was 108%; in assay [3] it was 97.5%; in assay [4] it was 96.9%; in [5], 99.6%; in assay [6], 101%. The growth in assay [7] is 101%; in assay [8] it was 99.1%; in assay [9] it was 102%; in assay [10] it was 108%.
As to `CCOC(=O)c1ccc2c(c1)nc(-c1ccc(Cl)cc1)n2-c1cc(C(C)(C)C)[nH]n1`, the growth was 20.2% in assay [1]; 18.5% in assay [2]; 18.2% in [3]; 48% in assay [4]; 33.6% in assay [5]; 48.7% in [6]. The growth in assay [7] is 0.494% (active); in assay [8] it was 25.5%; in assay [9], 27.8%; in assay [10], 36.2%.
On to `O=C(CCCN1CCC(O)(c2ccc(Br)cc2)CC1)c1ccc(F)cc1`, for which the growth was 49.8% in assay [1]; 22.1% in [2]; 67.7% in assay [3]; 78.4% in [4]; 64.4% in assay [5]; 69.7% in assay [6]. Moreover, the growth is -1.83% (active) in assay [7], 43.6% in [8], 53.7% in assay [9] and 74.6% in assay [10].
With `CCOC(=O)c1cc(C(=O)OCC)c(C)nc1C`, the growth in assay [1] was 102%; in assay [2], 104%; in assay [3], 99%; in assay [4], 103%; in assay [5], 103%; in [6], 98.2%. In addition, the growth in [7] is 107%; in assay [8], 103%; in [9], 107%; in [10], 112%.
In the case of `Brc1ccsc1Br`, the growth in [1] is 111%; in [2], 105%; in assay [3], 83.5%; in assay [4], 106%; in assay [5] it was 109%; in assay [6], 107%. Further, the growth in [7] was 106%; in assay [8] it was 109%; in [9] it was 108%; in assay [10], 106%.
With `CS(=O)(=O)c1ccc(C(=O)N/N=C/c2ccccc2O)cc1`, the growth in [1] is 18%; in [2], 43.6%; in assay [3] it was 77.8%; in assay [4], 45.4%; in assay [5], 27.8%; in [6], 54.3%. For the same compound, the growth was 32.2% in assay [7], 16.4% in [8], 21.4% in [9] and 55.9% in assay [10].
Consider `CCN(CC)c1ccc(/C=C2/NC(=O)NC2=O)cc1`, for which the growth in assay [1] was 36.6%; in [2], 16.5%; in assay [3], 59.1%; in [4], 61.1%; in assay [5] it was 44.7%; in assay [6], 65.8%. For the same compound, the growth in [7] is -7.83% (active); in [8] it was 11.7%; in [9], 46.4%; in assay [10], 66.6%.
Take `Cc1cc(O)ccc1Sc1ccccc1[N+](=O)[O-]`: the growth was 92.7% in assay [1]; 94.3% in [2]; 94.8% in [3]; 91.6% in assay [4]; 94.2% in assay [5]; 82.3% in assay [6]. The growth in assay [7] was 91.1%; in assay [8], 76%; in [9] it was 84.1%; in assay [10], 101%.
For `CCCCCCCCCCCC1=NC(C)(C)CN1CC(C)O` (stereo not given), the growth in assay [1] was 6.24% (active); in assay [2], -48.3% (active); in [3], 61.8%; in assay [4] it was 96.8%; in assay [5] it was 33.9%; in [6], 51.4%. In addition, the growth is 34% in [7], -49.4% (active) in assay [8], 6.88% (active) in [9] and 59.8% in assay [10].
For the compound `COc1cc(C2CC(c3ccc(C)cc3)=NN2C=O)ccc1Oc1ccnc2cc(Cl)ccc12` (stereo not given), the growth in assay [1] was 97.4%; in assay [2], 92.3%; in assay [3] it was -36.1% (active); in assay [4] it was 29.5%; in [5], 7.3% (active); in assay [6], 85.3%. Moreover, the growth is 97.1% in [7], 55.8% in assay [8], 76% in assay [9] and 101% in assay [10].
As to `C#CCO[C@H]1CC[C@H](OCC#C)[C@@H]2[C@H]1[C@H]1C[C@@H]3[C@@]4(C)CCC[C@@](C)(C(=O)OC)[C@@H]4CC[C@@]23C=C1C(C)C`, the growth is 91.8% in assay [1]; 53.6% in assay [2]; 94.7% in [3]; 96.1% in assay [4]; 46.8% in assay [5]; 44.8% in [6]. Further, the growth in [7] is 87.6%; in [8] it was 74.6%; in assay [9], -64.5% (active); in assay [10], 102%.
Take `COc1ccc(-c2cc(-c3ccc(OC)cc3)c3sc(=O)[nH]c3n2)cc1`: the growth in [1] is 90.2%; in [2], 102%; in [3], 88.6%; in [4], 73.8%; in assay [5], 72.6%; in assay [6] it was 86.1%. For the same compound, the growth in [7] was 96.4%; in assay [8] it was 90.1%; in [9] it was 92.3%; in assay [10], 115%.
Turning to `CCCCc1nc(Cl)c(C2CC(c3ccc(S(N)(=O)=O)cc3)=NN2c2cc(Cl)cc(Cl)c2)[nH]1` (stereo not given), the growth in assay [1] was 45.7%; in assay [2], 23.3%; in assay [3] it was 62.2%; in [4], 36.4%; in assay [5], 23.5%; in assay [6], 36.4%. In addition, the growth was 57.9% in [7], 38.8% in [8], -6.25% (active) in [9] and 55.2% in [10].
For `COc1ccc(-c2nn(C(=O)NCCN(C)C)cc2-c2ccncc2)cc1Cl`, the growth in assay [1] was 33.5%; in assay [2], 15.3%; in assay [3], -20% (active); in [4], 54.8%; in assay [5] it was 31.1%; in assay [6] it was 63.5%. Also, the growth is 20.5% in assay [7], 34.6% in assay [8], 25.6% in assay [9] and 39.4% in [10].
Regarding `O=C(Nc1cccc(Cl)c1)Nc1ccccc1Cl`, the growth is 93.6% in [1]; 80.8% in assay [2]; 89.4% in [3]; 102% in [4]; 87.3% in assay [5]; 57.1% in assay [6]. Moreover, the growth in assay [7] is 102%; in [8], 63.7%; in [9], 89.1%; in [10], 95.4%.
`COc1cc(C)c(Cl)cc1C1=NN(c2ccc(S(N)(=O)=O)cc2)C(/C=C/c2ccccc2)C1` (stereo not given): the growth in [1] is 35.1%; in assay [2], 23.2%; in assay [3] it was 65.2%; in assay [4] it was 38.6%; in [5] it was 18.3%; in assay [6], 7.54% (active). Also, the growth in assay [7] is 64.9%; in [8] it was 39.8%; in assay [9] it was 51.6%; in [10] it was 88.1%.
In the case of `CCCC(CCC)(C(N)=O)C(=O)O`, the growth is 105% in assay [1]; 101% in assay [2]; 104% in [3]; 112% in assay [4]; 106% in [5]; 121% in assay [6]. The growth was 110% in [7], 106% in assay [8], 93.5% in assay [9] and 113% in assay [10].
For the compound `CN1CCC2(CC1)N=C(SCC(=O)Nc1cnc3ccccc3c1)C(c1ccc(Br)cc1)=N2`, the growth in [1] is 12%; in assay [2], -67.1% (active); in assay [3], 25.4%; in assay [4] it was 40.7%; in assay [5], -24.7% (active); in assay [6], 21.3%. Moreover, the growth in assay [7] is -96.2% (active); in [8], -78.9% (active); in assay [9] it was -78.5% (active); in assay [10], -70.1% (active).
Take `CC(C)(C)[Si](C)(C)OC1[C@@H](O[Si](C)(C)C(C)(C)C)[C@@H](CNC(=O)NC(=O)NC(=O)CCl)O[C@H]1n1cnc2c(NC(=O)Nc3ccccc3)ncnc21` (stereo not given in full): the growth was 79% in [1]; -11.4% (active) in assay [2]; 80.2% in assay [3]; 99.5% in assay [4]; 29.7% in assay [5]; 11.3% in assay [6]. The growth in [7] was 86.6%; in assay [8], 87.7%; in assay [9], -74.5% (active); in [10], 105%.
In the case of `Cc1ccsc1C(=O)CC(=O)C(F)(F)C(F)(F)C(F)(F)F`, the growth in [1] was 111%; in assay [2] it was 111%; in assay [3], 92.3%; in assay [4], 111%; in assay [5], 103%; in assay [6], 91.2%. Besides, the growth in assay [7] was 109%; in assay [8], 96.7%; in assay [9], 97.8%; in assay [10], 103%.
With `OC(COCc1ccccc1)COCc1ccccc1`, the growth in assay [1] is 109%; in assay [2] it was 106%; in assay [3], 90.8%; in assay [4] it was 111%; in assay [5] it was 96.1%; in assay [6], 111%. The growth in assay [7] is 111%; in [8], 103%; in assay [9] it was 101%; in assay [10], 113%.
In the case of `CCN(CC)c1cc(C)c(Cc2c(OC)ccc3ccccc23)cc1C`, the growth in assay [1] was 97.8%; in [2], 73.7%; in assay [3] it was 91.1%; in [4], 93.2%; in assay [5] it was 94.9%; in assay [6], 83.9%. The growth in [7] was 99.4%; in assay [8], 79.8%; in assay [9], 94.9%; in [10], 100%.
Turning to `N/N=C(\C(=N\N)c1ccccc1)c1ccccc1`, the growth in assay [1] was 104%; in assay [2], 94.7%; in assay [3] it was 86.4%; in assay [4] it was 96.6%; in [5], 104%; in assay [6], 88.7%. The growth was 101% in assay [7], 90.2% in assay [8], 97.3% in [9] and 105% in [10].
